Compound activity from PubChem BioAssay.
RPL19A TOR yeast: RPL19A-GFP expression modulators in yeast, primary screen, cell-based, S. cerevisiae, multiplex flow cytometry, MLPCN; percent response vs DMSO, % at 10 µM; 330,000 compounds, 0.3% hits; S. cerevisiae RPL19A-GFP strain, 3 h; active compounds read low;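 active means percent response vs DMSO below 50%; inconclusive means fewer than 70 events counted for the yeast strain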;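 further: median channel GFP fluorescence of the barcoded RPL19A-GFP strain; ratio of sample median GFP to plate DMSO average so 100% = DMSO; lower means less RPL19A-GFP as with rapamycin TOR inhibition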
MEP2-GFP yeast: modulators of MEP2-GFP levels in yeast, primary screen, S. cerevisiae, multiplex flow cytometry, MLPCN library. 330,000 compounds, 0.51% hits. S. cerevisiae MEP2-GFP strain, 3 h; 100% = DMSO control level. AID 2016, 2009. GFP response vs DMSO, % at 10 µM;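 active means GFP response versus DMSO above a set limit, roughly screen mean plus 3 SD, cut at about 180% in these data; inconclusive means fewer than 70 cells counted for a yeast strain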;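 further: median GFP fluorescence of the barcode-gated MEP2-GFP cells per well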
LAP4 TOR yeast: modulators of LAP4-GFP expression in yeast, primary screen, S. cerevisiae, multiplex flow cytometry, MLPCN library | 3 h; median GFP as percent of DMSO wells | GFP response vs DMSO, % at 10 µM | 320,000 compounds, 0.34% hits | AID 2023, 2009;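 active means GFP response vs DMSO above a set limit, about the screen mean plus 3 SD, cut at about 150% in these data; inconclusive means under 70 cell events counted for the yeast strain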
AGP1-GFP MLPCN: modulators of AGP1-GFP expression in yeast TOR pathway, primary screen, cell-based, multiplex flow cytometry, S. cerevisiae, MLPCN library; 320,000 compounds, 0.02% hits; GFP response vs DMSO, % at 10 µM; 3 h; GFP as percent of DMSO wells; AID 2066, 2009;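 active means GFP response relative to DMSO above a set limit, near screen average plus 3 SD, cut at about 150% in these data; inconclusive means fewer than 70 cells counted for the yeast strain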;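 further: median GFP channel fluorescence of the gated AGP1 strain per well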
Efflux pump inh: inhibitors of Candida efflux pumps in yeast, primary screen, S. cerevisiae, Nile Red, multiplex; inhibition, % at 10 µM; AID 485275, 2010; 330,000 compounds, 0.44% hits; S. cerevisiae Candida pump triplex;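 active means plate passing quality check with inhibition over a set limit, or well fluorescence over plate mean plus 4 SD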;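 further: Nile Red retained in pooled yeast measured as flow cytometry median fluorescence; 0% = buffer negative control and 100% = Enniatin B positive control; higher means more Nile Red kept so more efflux inhibition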
CIT2 TOR yeast: modulators of CIT2-GFP expression in yeast, primary screen, S. cerevisiae, GFP fusion, multiplex flow cytometry, MLPCN library; S. cerevisiae CIT2-GFP strain, 3 h; 100 means same as DMSO wells; GFP response vs DMSO, % at 10 µM; 320,000 compounds, 0.065% hits;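 active means GFP response relative to DMSO above a set limit, near the screen mean plus 3 SD, cut at about 150% in these data; inconclusive means Fewer than 70 cells measured for a yeast strain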;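 further: ratio of well median GFP fluorescence to mean of DMSO wells on the plate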
LAP4 cherry2: LAP4-GFP expression modulators in yeast, confirmation, cell-based, second cherry pick, flow cytometry; S. cerevisiae LAP4-GFP strain, 3 h; GFP response vs DMSO, % at 10 µM; shares compounds with LAP4 TOR yeast; 590 compounds, 20% hits;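 active means GFP signal as percent of the solvent control above about 150%, meaning raised reporter expression, limit read from the data; inconclusive means fewer than 70 cells counted in the well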;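 further: ratio of well median GFP fluorescence to plate DMSO mean so 100% = DMSO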
MEP2-GFP pick2: modulators of MEP2-GFP levels in yeast, confirmation, S. cerevisiae, flow cytometry GFP, second cherry picks. S. cerevisiae MEP2-GFP strain, 3 h. AID 2622, 2010. GFP response vs DMSO, % at 10 µM. 590 compounds, 10% hits. shares compounds with LAP4 TOR yeast;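 active means GFP signal above 150% of the solvent control wells, that is a rise of more than half; inconclusive means fewer than 70 yeast cells counted in the well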;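 further: median channel GFP fluorescence of all gated yeast cells per well; ratio of median GFP to plate DMSO average so 100% = DMSO level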
RPL19A GFP CP2: RPL19A-GFP modulators in TOR pathway yeast, confirmation, cell-based, S. cerevisiae, flow cytometry, second cherry pick | shares compounds with LAP4 TOR yeast | S. cerevisiae RPL19A-GFP strain, 3 h; active compounds read low; 100% means same as DMSO wells | GFP response vs DMSO, % at 10 µM | 590 compounds, 3% hits;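 active means under 65% GFP response relative to DMSO; inconclusive means yeast strain with under 70 measured events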;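 further: median GFP channel fluorescence per well over the all cells gate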
CIT2-GFP pick2: modulators of CIT2-GFP expression in yeast, confirmation, flow cytometry, second cherry pick, single plex. shares compounds with LAP4 TOR yeast. S. cerevisiae CIT2-GFP strain, 3 h; DMSO control wells read 100%. GFP response vs DMSO, % at 10 µM. 590 compounds, 8% hits. AID 2624, 2010;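 active means GFP response vs DMSO above about 150%, limit read from the data; inconclusive means fewer than 70 events counted for a yeast strain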;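 further: median green fluorescence per well over all gated yeast cells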
AGP1-GFP pick2: AGP1-GFP expression modulators, hit retest, confirmation, cell-based, flow cytometry, S. cerevisiae, cherry pick set 2. shares compounds with LAP4 TOR yeast. S. cerevisiae AGP1-GFP strain, 3 h. percent response vs DMSO, % at 10 µM. 590 tested, under 10 active. AID 2643, 2010;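 active means over 150 percent of DMSO response; inconclusive means yeast strain measured with under 70 events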;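 further: median GFP channel fluorescence over all cells without mother daughter split; sample median GFP divided by mean DMSO control so 100% equals DMSO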
s288c autofluor: compound autofluorescence in yeast s288c, dose response, artefact control for yeast TOR pathway GFP screen, s288c strain; fluorescence change (kMESF span) at 33 µM; 610 tested, under 10 active; shares compounds with LAP4 TOR yeast; S. cerevisiae s288c, 520 nm autofluorescence, flow cytometry, 3 h; active compounds read high; zero means same as solvent-only cells; AID 2757, 2010;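 active means fluorescence span over the dose series, or activity score, above about 33, limit read from the data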
Yeast autofl DR: autofluorescence of compounds in yeast s288c, dose response, artefact control for yeast TOR pathway GFP screen, primary hits, KU SAR, s288c parental. shares compounds with LAP4 TOR yeast. S. cerevisiae s288c parental, compound autofluorescence, flow cytometry, 3 h. fluorescence change (span) at 33 µM. 110 tested, under 10 active. AID 488829, 2010;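 active means fluorescence change span, or the activity score built from it, above 25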
TORC1 bypass gr: wild-type yeast growth inhibition sparing TORC1 bypass cells, mechanism study for yeast TOR pathway GFP screen, BY4741 wild type, TORC1 bypass strain; 120 tested, under 10 active; growth rating (0-3) at 30 µM; S. cerevisiae BY4741 spot growth rating, 48-72 h; active compounds read low; shares compounds with LAP4 TOR yeast; AID 504456, 2011;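 active means growth rating at most 1 for wild type yeast while the TORC1 bypass strain still grows fully, rated 3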
Starred values were filed as active, the others as inactive; ? = inconclusive; nt = no result shown; [ ] = dose if it differs, or a comment. Sampled rows, rich in hits. Any-hit rate of the full collection: about 1.3%.

SMILES	RPL19A TOR yeast	MEP2-GFP yeast	LAP4 TOR yeast	AGP1-GFP MLPCN	Efflux pump inh	CIT2 TOR yeast	LAP4 cherry2	MEP2-GFP pick2	RPL19A GFP CP2	CIT2-GFP pick2	AGP1-GFP pick2	s288c autofluor	others
COC(=O)c1ccc(CSc2nc3c(c(=O)n2-c2ccc(C)cc2)SCC3)o1	80	101	172*	103	0	96	91	89	99	99	96	nt
Nc1nc2ncc(CNc3ccc(C(=O)N[C@@H](CCC(=O)O)C(=O)O)cc3)nc2c(=O)[nH]1	101	108	101	103	0	108	102	103	100	97	101	0.1
O=C(COc1ccccc1[N+](=O)[O-])NCCCN1CCCC1=O	101	100	99	101	0	99	nt	nt	nt	nt	nt	nt
COc1ccc(S(=O)(=O)N2CCC(NC(=O)c3cccnc3)CC2)cc1	106	106	87	102	0	102	nt	nt	nt	nt	nt	nt
Cc1cc(/C=C(\C#N)C(=O)NCCc2c[nH]c3ccccc23)c(C)n1C	99	105	90	95	0	102	nt	nt	nt	nt	nt	nt
C#CCOc1c(Cl)cc(C2C3=C(CCCC3=O)N(CC(=O)O)C3=C2C(=O)CCC3)cc1OC	52	117	87	33	0	80	104	117	101	111	99	nt
Cc1cc(=S)nc(-c2ccccn2)[nH]1	74	103	146	95	0	63	nt	nt	nt	nt	nt	nt
COc1ccc(NC(=O)/C(Cl)=C(/Cl)S(=O)Cc2ccccc2)cn1 (configuration not stated)	78	100	288*	84	0	90	nt	nt	nt	nt	nt	1.1
O=C1ON=C(c2ccccc2)/C1=C/c1ccc(-c2ccccc2[N+](=O)[O-])o1	86	91	179*	86	0	88	150*	117	100	106	98	0.6
CCOC(=O)COc1ccccc1/C=C\[N+](=O)[O-]	72	91	188*	76	0	74	140	122	96	113	101	nt
CCCCn1c(N)c(N(CCOC)C(=O)c2cc(CC)c(C)s2)c(=O)[nH]c1=O	95	99	120	105	0	73	nt	nt	nt	nt	nt	nt
COC(=O)CCS(=O)(=O)c1nc(-c2ccccc2)cc(C(F)(F)F)n1	101	183*	156*	149	0	102	nt	nt	nt	nt	nt	1	Yeast autofl DR=0.08;TORC1 bypass gr=3
CCn1c(C)nc2cc(C(=O)NNC(=O)CN(C)S(=O)(=O)c3ccc(NC(C)=O)cc3)ccc21	106	107	104	107	0	105	nt	nt	nt	nt	nt	nt
CCOC(=O)CCS(=O)(=O)c1nc(-c2ccccc2)cc(C(F)(F)F)n1	90	145	185*	130	0	99	nt	nt	nt	nt	nt	0.4	Yeast autofl DR=0.24;TORC1 bypass gr=3
Cc1cc(NC(c2ccc(Cl)cc2)c2ccc3cccnc3c2O)no1 (configuration not stated)	95	101	151*	92	0	79	nt	nt	nt	nt	nt	0
O=C1CCc2cc(S(=O)(=O)Nc3ccccc3F)ccc2N1	99	99	96	102	0	101	nt	nt	nt	nt	nt	nt
O=[N+]([O-])c1ccc(S(=O)(=O)c2cccc(C(F)(F)F)c2)nc1	70	102	nt	nt	0	nt	nt	nt	nt	nt	nt	0.81	Yeast autofl DR=0.73;TORC1 bypass gr=3
CCn1c(=O)c([N+](=O)[O-])c(NCc2ccco2)c2ccccc21	92	109	201*[may fluoresce green]	96	0	95	104	115	98	107	101	nt
CCNc1c([N+](=O)[O-])c(=O)n(CC)c2ccccc12	96	92	99	97	0	100	nt	nt	nt	nt	nt	nt
CCc1ccc2c(c1)/C(=C/C(=O)c1cccs1)C(=O)N2	81	95	169*	80	0	76	nt	nt	nt	nt	nt	0.11
COc1ccc(OC)c(NC(=O)c2cc(OC(C)=O)cc(C(=O)Nc3cc(OC)ccc3OC)c2)c1	102	101	99	98	0	103	nt	nt	nt	nt	nt	nt
Nc1nc(NCCN2CCOCC2)nc(Nc2cccc(F)c2)c1[N+](=O)[O-]	nt	nt	nt	nt	nt	nt	nt	nt	nt	nt	nt	nt	Yeast autofl DR=0.31;TORC1 bypass gr=3
NC(=O)c1c(NC(=O)CSc2nnc(Cc3ccccc3)n2Cc2ccco2)sc2c1CCC2	99	97	107	102	0	100	nt	nt	nt	nt	nt	nt
CCOC(=O)N1CCc2c(sc(NC(=O)c3ccc(Cl)s3)c2C(N)=O)C1	86	91	183*	87	0	77	125	96	99	113	96	nt
COc1ccccc1C(=O)NC(CCSC)C(=O)NCc1ccccn1 (configuration not stated)	96	95	94	105	0	98	nt	nt	nt	nt	nt	nt
COc1ccccc1NC(=O)COC(=O)CCn1c(C)csc1=O	97	101	103	105	0	101	nt	nt	nt	nt	nt	nt
